Assay results as given in the supplement of paper PMC6555819.

Legend:
Assay in all cases: PBM binding z-score (relative to random genomic background probes); higher = stronger binding; sequences stand for … in GC…GCGATTGACAGCGTAGAATGAAGG
[1] = system: FXR:RXRa (NR concentration 270 nM, RXRa partner concentration 90 nM)
Method in brief: (§1)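 Regression normalization was applied to scanned fluorescence from custom Agilent 4×180K protein-binding microarrays. Before scanning, arrays were incubated 1 h with ligand-free nuclear receptor dimers, and binding was detected with antibodies against each partner (one per run). Binding z-scores use the random background probes as reference.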

[2] = system: LXRa:RXRa (NR concentration 270 nM, RXRa partner concentration 90 nM)
Method in brief: as §1

[3] = system: LXRa homodimer (NR concentration 270 nM)
Method in brief: as §1

[4] = system: LXRb:RXRa (NR concentration 270 nM, RXRa partner concentration 90 nM)
Method in brief: as §1

[5] = system: LXRb homodimer (NR concentration 270 nM)
Method in brief: as §1

[6] = system: PPARa:RXRa (NR concentration 270 nM, RXRa partner concentration 90 nM)
Method in brief: as §1

[7] = system: PPARg:RXRa 270nM:90nM, anti-RXR (NR concentration 270 nM, RXRa partner concentration 90 nM)
Method in brief: as §1

[8] = system: PPARg:RXRa 30nM:10nM, anti-RXR (NR concentration 30 nM, RXRa partner concentration 10 nM)
Method in brief: as §1

[9] = system: PPARg:RXRa 90nM:30nM, anti-RXR (NR concentration 90 nM, RXRa partner concentration 30 nM)
Method in brief: as §1

[10] = system: PPARg:RXRa DBDmut IVT, anti-RXR (DBD mutation: RXRa K156A/R161A, NR concentration 270 nM, RXRa partner concentration 90 nM)
Method in brief: as §1

[11] = system: PPARg:RXRa IVT, anti-PPARg (NR concentration 270 nM, RXRa partner concentration 90 nM)
Method in brief: as §1

[12] = system: PPARg DBDmut:RXRa IVT, anti-PPARg (DBD mutation: PPARg1 K132A/R137A, NR concentration 270 nM, RXRa partner concentration 90 nM)
Method in brief: as §1

[13] = system: PPARg DBDmut IVT, anti-PPARg (DBD mutation: PPARg1 K132A/R137A, NR concentration 270 nM)
Method in brief: as §1

[14] = system: PPARg homodimer (NR concentration 180 nM)
Method in brief: as §1

[15] = system: PXR:RXRa (NR concentration 270 nM, RXRa partner concentration 90 nM)
Method in brief: as §1

[16] = system: PXR homodimer (NR concentration 270 nM)
Method in brief: as §1

[17] = system: RARa:RXR (NR concentration 270 nM, RXRa partner concentration 90 nM)
Method in brief: as §1

[18] = system: RARa homodimer (NR concentration 270 nM)
Method in brief: as §1

[19] = system: RARb:RXRa (NR concentration 270 nM, RXRa partner concentration 90 nM)
Method in brief: as §1

[20] = system: PPARg:RXRa (NR concentration 180 nM, RXRa partner concentration 90 nM)
Method in brief: as §1

Sequence	PBM binding z-score [1]	PBM binding z-score [2]	PBM binding z-score [3]	PBM binding z-score [4]	PBM binding z-score [5]	PBM binding z-score [6]	PBM binding z-score [7]	PBM binding z-score [8]	PBM binding z-score [9]	PBM binding z-score [10]	PBM binding z-score [11]	PBM binding z-score [12]	PBM binding z-score [13]	PBM binding z-score [14]	PBM binding z-score [15]	PBM binding z-score [16]	PBM binding z-score [17]	PBM binding z-score [18]	PBM binding z-score [19]	PBM binding z-score [20]
ACTTGGAGGACAAAGGTCAGAGCTACGCCAGTGA	4.75	4.49	1.97	3.58	0.676	5.71	9.07	8.21	10.6	2.6	5.22	1.39	1.18	4.64	4.33	0.449	5.83	2.6	4.72	–
CGAACTAGGTCACCAGGACCGTGAAGAGGTTGGA	3.87	2.36	-0.1	1.5	-0.339	4.88	6.8	4.02	6.42	8.24	8.31	–	0.567	1.94	1.19	-0.498	2.08	-0.00105	4.08	8.27
CGTACTAGGTCACCAGGACAGTGAAGAGGTTGGA	3.85	2.7	0.154	2.01	-0.0806	4.67	6.32	3.8	5.83	7.9	8.08	–	4.96	3.11	1.53	0.369	2.86	0.557	4.19	7.91
CAAACTAGGTCAAGGTCAAAGTAGGTTTGTGCCA	7.18	5.78	4.55	4.82	1.64	6.41	8.19	6.7	8.63	8.75	8.96	4.01	3.69	5.67	5.46	2.97	5.43	2.61	5.31	–
CGAACTAGGTGACCAGGACAGTGAAGAGGTTGGA	-0.0348	-0.436	-0.313	-0.307	-0.898	2.67	3.34	1.03	1.94	7.15	7	–	-0.325	-0.217	-0.13	-0.15	0.228	-0.394	0.744	3.98
CGAACTAGGTCACCAGGATAGTGAAGAGGTTGGA	4.03	2.47	0.115	1.87	-0.103	5.37	6.98	4.74	6.8	8.36	8.68	–	2.4	2.57	1.4	-0.0879	2.59	0.146	4.2	8.87
CCTACTGGGCCAAAGGTCATAGATTCCAATGCTC	4.64	4.61	3.46	4.47	0.244	6.34	10.5	11	11.5	5.3	7.19	0.0659	-0.0407	4.53	5.14	1.46	6.41	1.47	4.4	–
ACTTACGGGTCAAGGAGGTTATAGCACGCGTATA	6.35	4.93	1.1	4.17	0.922	5.72	5.1	2.1	3.84	2.9	3.94	1.06	0.844	2.7	4.24	1.47	4.99	1.24	4.09	–
TTAACAAGGTGAAAGGTCGTTGATGCACGCCTTG	3.99	3.48	0.202	2.81	-0.19	6	8.81	9.66	9.79	4.84	5.57	0.666	0.131	2.13	3.92	0.791	5.73	-0.215	3.09	–
CGTACTAGGTCAAAGGACAGTGAAAGGCGACGTA	3.86	2.77	0.17	1.89	-0.0877	4.83	7.95	8.11	9.06	7.43	8	–	1.47	2.5	1.14	0.0831	2.27	0.22	3.85	9.74
TGAATGAGGTGAAAGATCAGGGAACGTGGCGTCG	1.19	1.1	-0.421	0.428	0.209	4.52	6.92	6.44	7.54	3.85	5	2.22	0.574	0.746	0.587	-0.0848	1.8	-0.562	1.48	–
ATATGTTGGTTAGGGTCATTCAGAAAGTAGGGAA	4.81	4	1.67	4.72	2.36	4.86	3.69	1.7	2.88	1.44	2.45	–	1.7	3.53	4.44	2.69	4.96	2.67	3.2	3.15
CGAACTCGGTCACCAGGACAGTGAAGAGGTTGGA	0.841	0.683	0.119	-0.176	-1.17	1.76	1.64	-0.104	0.606	4.23	3.87	–	-0.647	0.233	0.0316	-0.302	0.493	-0.227	2.69	1.91
CGAAGTAGGTCACCAGGACAGTGAAGAGGTTGGA	3.65	2.69	0.0752	2.07	-0.257	5.34	7.35	4.81	7.02	8.22	8.92	–	0.944	1.76	1.71	0.236	2.78	0.426	3.99	8.79
ATAAGTAGGTTAGGGTCATTCAGAAAGTAGGGAA	4.83	4.27	1.68	4.53	2.04	5.65	7.06	4.72	7	6.82	6.77	–	2.11	3.79	4.78	3.26	5.36	2.72	3.63	8.07
